# In ChEMBL document CHEMBL3433997, “St. Jude Leishmania screening dataset” (2016):
# What was measured:
# Assay type in all cases: functional
# [1] = biological target: Solute carrier family 2, facilitated glucose transporter member 1 (Homo sapiens) (UniProt P11166); assay: ST_JUDE_LEISH: Cytotoxicity at 2uM final concentration against transgenic Leishmania Mexicana promastigotes LmGLUT1 that are glucose transport deficient and complemented with the human glucose transporter GLUT1. Activity is measured by DNA content using SYBR green in vitro
# [2] = biological target: Hexose transporter 1 (Plasmodium falciparum) (UniProt O97467); assay: ST_JUDE_LEISH: Cytotoxicity at 2uM final concentration against transgenic Leishmania Mexicana promastigotes LmPfHT that are glucose transport deficient and complemented with the Plasmodium falciparum hexose transporter. Activity is measured by DNA content using SYBR green in vitro
# [3] = biological target: Glucose transporter (Leishmania mexicana) (UniProt O61059); assay: ST_JUDE_LEISH: Cytotoxicity at 2uM final concentration against transgenic Leishmania Mexicana promastigotes LmGT2 that are glucose transport deficient and complemented with the L. Mexicana glucose transporter 2. Activity is measured by DNA content using SYBR green in vitro
# Sequence of Solute carrier family 2, facilitated glucose transporter member 1 (Homo sapiens) (P11166 whole entry): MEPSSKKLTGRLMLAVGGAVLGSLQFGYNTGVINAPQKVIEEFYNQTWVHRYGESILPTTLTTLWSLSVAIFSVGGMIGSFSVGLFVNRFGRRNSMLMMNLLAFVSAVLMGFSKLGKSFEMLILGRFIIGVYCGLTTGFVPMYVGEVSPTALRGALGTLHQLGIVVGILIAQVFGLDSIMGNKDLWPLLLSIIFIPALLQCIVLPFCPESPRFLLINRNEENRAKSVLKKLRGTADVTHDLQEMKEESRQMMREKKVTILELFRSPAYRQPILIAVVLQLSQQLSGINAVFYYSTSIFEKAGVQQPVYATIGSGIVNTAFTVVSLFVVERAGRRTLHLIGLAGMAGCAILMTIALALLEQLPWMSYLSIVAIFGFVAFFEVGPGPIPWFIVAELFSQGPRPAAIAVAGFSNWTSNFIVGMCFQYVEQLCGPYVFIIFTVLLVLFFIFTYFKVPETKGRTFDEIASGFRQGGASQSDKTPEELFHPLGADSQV
SMILES,inhibition [1] [%],inhibition [2] [%],inhibition [3] [%]
CCOc1ccc2[nH]c(C)cc(=NN=Cc3cccc(C)n3)c2c1,3.19,7.58,2.54
O=C(NC1CCC(N2CCCC(OCc3ccccc3)C2)CC1)c1cc2ccccc2[nH]1 (stereo unspecified),0.93,3.87,-1.89
Nc1cc(-c2cc3c(OCc4ccccc4)cccc3[nH]2)ccn1,1.13,4.32,1.6
CC[C@H](C)CNC(=O)c1ccc(-c2cccc(CN3CCC(N4CCCC4)CC3)c2)nc1,0.61,0.29,0.34
N#Cc1ccc(-c2ccc(C(=O)NCCCCN3CCC(c4ccc5c(c4OCc4ccncc4)CCCC5)CC3)cc2)cc1,0.21,3.1,1.26
c1ccc(CCNCc2cccc(-c3ccccc3CNCc3ccc4c(c3)OCO4)c2)nc1,0.71,0.88,0.68
O=C(Nc1cccc(C(F)(F)F)c1)c1cccc(S(=O)(=O)NCC2CCCN2CC2CCCCC2)c1 (stereo unspecified),5.37,3.21,4.26
O=C(Nc1cccc(CN2CCCN(CC3CC3)CC2)c1)c1ccc(-c2ccccc2)cc1,3.62,4.69,-0.4
COc1cc(NC(=O)Nc2ccnc3ccccc23)cc(OC)c1,0.62,-0.6,1.16
Cc1ccc2c(=NN=Cc3ccc(Cl)cc3)cc(C)[nH]c2c1,4.64,4.7,2.66
CC(=NNC(S)=NCCc1ccccn1)c1ccccn1,7.78,4.39,6.19
Cc1ccc(-c2cnc3[nH]cc(-c4ccc(C(=O)O)c(C)c4)c3c2)cc1C,1.15,1.14,1.64
CC(=O)C1=NN(c2ccc(Cl)cc2)C(c2cccs2)N1c1ccccc1 (stereo unspecified),1.62,0.36,0.54
CC(C)(C)N1CCC(N(Cc2ccc(-c3ccc(C(F)(F)F)cc3)cc2)C(=O)Cn2c(CCc3cccc(F)c3F)nc(=O)c3cccnc32)CC1,2.09,0.99,0.47
CCN1CCC(N(Cc2ccc(-c3ccc(C(F)(F)F)cc3)cc2)C(=O)Cn2c(SCc3cccc(F)c3F)cc(=O)c3ccccc32)C1 (stereo unspecified),0.27,-0.31,-0.18
O=C(Nc1cccc(-c2nn3ccccc3c2-c2ccnc(Nc3cccc(F)c3)n2)c1)c1c(F)ccc(F)c1F,6.01,9.13,5.56

SMILES,inhibition [1] [%],inhibition [2] [%],inhibition [3] [%]
Cc1cccc2nc(-c3ccc(-c4ccc(CN5CCN(CC6CCCN(C)C6)CC5)cc4)cc3)[nH]c12 (stereo unspecified),8.82,10.8,6.25
CN1CCN(c2ccnc3ccc(NC(=O)Nc4cccc5c(Br)cccc45)cc23)CC1,0.91,3.33,2.86
CN(C)CCOc1ccc2c(c1)OC(C)(C)C=C2c1cccc2ccccc12,4.01,3.57,3.75
c1ccc([C@H]2CN3CCSC3=N2)cc1,-0.53,2.58,-0.34
CN(C)C(CNc1ncnc2cc(Cl)ccc12)Cc1ccccc1 (stereo unspecified),4.67,3.87,3.65
Nc1cccc(CNCc2ccc(-c3ccc(-c4nc5ccccc5[nH]4)s3)cc2)c1,2.71,-0.53,2.48
O=C(/C=C/c1ccc(Cl)c(Cl)c1)NCCCCCN1CCC(NC(=O)Nc2ccc(C(F)(F)F)cc2)C1 (stereo unspecified),-0.17,-0.88,-3.22
COc1ccc2ccccc2c1CCCCN1CCN(CC(c2ccc(F)cc2)N2CCC(N3CCCC3)CC2)CC1 (stereo unspecified),3.25,3.63,7.05
O=C(Nc1cccc(-c2nn3ccccc3c2-c2ccnc(Nc3cccc(-c4cnco4)c3)n2)c1)C1CCCCC1,1.06,3.39,-0.16
COc1ccc(-n2cc(CNCCCn3ccnc3)c(-c3cccc(F)c3)n2)cc1,1.74,2.48,-5.03
CC(C)C[C@H](NC(=O)c1ccc(OCCN2CCOCC2)cc1)C(=O)N[C@H](/C=N/N(C)C(=O)c1ccccc1)CCc1ccccc1,3.84,8.34,2.75
CN1CCC(NCc2ccc(-c3ccc(S(=O)(=O)NC4CCC4)s3)cc2)CC1,3.46,1.25,0.74
c1ccc(COc2ccccc2COc2ccccc2-c2ccc3cccnc3n2)cc1,0.28,-0.32,5.87
N#Cc1ccc(-c2ccc(C(=O)NCCCCN3CCC(c4cn(CCCO)c5ccccc45)CC3)cc2)cc1,2,1.61,1.21
COc1ccc(CCNC(=O)c2cc(C)ccc2O)cc1-c1ccc(C(C)(C)C)cc1,4.36,2.89,4.35
Cc1cc(C)c(NC(=O)N2CCCN(CCCCCNC(=O)/C=C/c3ccc(Cl)c(Cl)c3)CC2)c(C)c1,3.44,2.95,2.56
